Where two headings read alike, the source gives them in different places.
Test system: IRAK4
Conditions: read-out: apparent Kd, n = 1

Substance: Lestaurtinib
- potency estimated from few doses (compound concentrations:100 nM and 1000 nM (sheet 'Lestaurtinib' of Supplementary Table 1),run:Lestaurtinib_02443_R2,Plate:MR009): 92.2 nM
- potency estimated from few doses (compound concentrations:100 nM and 1000 nM (sheet 'Lestaurtinib' of Supplementary Table 1),run:Lestaurtinib_02443_R3,Plate:MR009): 98.9 nM
- potency estimated from few doses (compound concentrations:100 nM and 1000 nM (sheet 'Lestaurtinib' of Supplementary Table 1),run:Lestaurtinib_02473_R1,Plate:MR010): 79.8 nM
- potency estimated from few doses (compound concentrations:100 nM and 1000 nM (sheet 'Lestaurtinib' of Supplementary Table 1),run:Lestaurtinib_02473_R2,Plate:MR010): 132 nM
- potency estimated from few doses (compound concentrations:100 nM and 1000 nM (sheet 'Lestaurtinib' of Supplementary Table 1),run:Lestaurtinib_02473_R3,Plate:MR010): 96.5 nM
- potency estimated from few doses (compound concentrations:100 nM and 1000 nM (sheet 'Lestaurtinib' of Supplementary Table 1),run:Lestaurtinib_02482_R1,Plate:MR011): 78.2 nM
- potency estimated from few doses (compound concentrations:100 nM and 1000 nM (sheet 'Lestaurtinib' of Supplementary Table 1),run:Lestaurtinib_02482_R2,Plate:MR011): 180 nM
- potency estimated from few doses (compound concentrations:100 nM and 1000 nM (sheet 'Lestaurtinib' of Supplementary Table 1),run:Lestaurtinib_02482_R3,Plate:MR011): 99.7 nM
- potency estimated from few doses (compound concentrations:100 nM and 1000 nM (sheet 'Lestaurtinib' of Supplementary Table 1),run:Lestaurtinib_02496_R1,Plate:MR013): 124 nM
- potency estimated from few doses (compound concentrations:100 nM and 1000 nM (sheet 'Lestaurtinib' of Supplementary Table 1),run:Lestaurtinib_02496_R2,Plate:MR013): 146 nM
- potency estimated from few doses (compound concentrations:100 nM and 1000 nM (sheet 'Lestaurtinib' of Supplementary Table 1),run:Lestaurtinib_02496_R3,Plate:MR013): 193 nM
- potency estimated from few doses (compound concentrations:100 nM and 1000 nM (sheet 'Lestaurtinib' of Supplementary Table 1),run:Lestaurtinib_02566_R1,Plate:MR014): 142 nM
- potency estimated from few doses (compound concentrations:100 nM and 1000 nM (sheet 'Lestaurtinib' of Supplementary Table 1),run:Lestaurtinib_02566_R3,Plate:MR014): 80.8 nM
- potency estimated from few doses (compound concentrations:100 nM and 1000 nM (sheet 'Lestaurtinib' of Supplementary Table 1),run:Lestaurtinib_02577_R1,Plate:MR016): 88.6 nM
- potency estimated from few doses (compound concentrations:100 nM and 1000 nM (sheet 'Lestaurtinib' of Supplementary Table 1),run:Lestaurtinib_02577_R2,Plate:MR016): 97.5 nM
- potency estimated from few doses (compound concentrations:100 nM and 1000 nM (sheet 'Lestaurtinib' of Supplementary Table 1),run:Lestaurtinib_02577_R3,Plate:MR016): 63.8 nM
- potency estimated from few doses (compound concentrations:100 nM and 1000 nM (sheet 'Lestaurtinib' of Supplementary Table 1),run:Lestaurtinib_02601_R1,Plate:MR018): 144 nM
- potency estimated from few doses (compound concentrations:100 nM and 1000 nM (sheet 'Lestaurtinib' of Supplementary Table 1),run:Lestaurtinib_02601_R2,Plate:MR018): 142 nM
- potency estimated from few doses (compound concentrations:100 nM and 1000 nM (sheet 'Lestaurtinib' of Supplementary Table 1),run:Lestaurtinib_02606_R1,Plate:MR019): 88.5 nM
- potency estimated from few doses (compound concentrations:100 nM and 1000 nM (sheet 'Lestaurtinib' of Supplementary Table 1),run:Lestaurtinib_02624_R2,Plate:MR020): 143 nM
- potency estimated from few doses (compound concentrations:100 nM and 1000 nM (sheet 'Lestaurtinib' of Supplementary Table 1),run:Lestaurtinib_02624_R3,Plate:MR020): 124 nM
- potency estimated from few doses (compound concentrations:100 nM and 1000 nM (sheet 'Lestaurtinib' of Supplementary Table 1),run:Lestaurtinib_02724_R2,Plate:MR021): 99.3 nM
- potency estimated from few doses (compound concentrations:100 nM and 1000 nM (sheet 'Lestaurtinib' of Supplementary Table 1),run:Lestaurtinib_02741_R1,Plate:MR023): 89.6 nM
- potency estimated from few doses (compound concentrations:100 nM and 1000 nM (sheet 'Lestaurtinib' of Supplementary Table 1),run:Lestaurtinib_02741_R3,Plate:MR023): 71.3 nM
- potency estimated from few doses (compound concentrations:100 nM and 1000 nM (sheet 'Lestaurtinib' of Supplementary Table 1),run:Lestaurtinib_02748_R3,Plate:MR024): 80.9 nM
- potency estimated from few doses (compound concentrations:100 nM and 1000 nM (sheet 'Lestaurtinib' of Supplementary Table 1),run:Lestaurtinib_02752_R2,Plate:MR025): 160 nM
- potency estimated from few doses (compound concentrations:100 nM and 1000 nM (sheet 'Lestaurtinib' of Supplementary Table 1),run:Lestaurtinib_02752_R3,Plate:MR025): 80.1 nM
- potency estimated from few doses (compound concentrations:100 nM and 1000 nM (sheet 'Lestaurtinib' of Supplementary Table 1),run:Lestaurtinib_02765_R2,Plate:MR026): 75.7 nM
- potency estimated from few doses (compound concentrations:100 nM and 1000 nM (sheet 'Lestaurtinib' of Supplementary Table 1),run:Lestaurtinib_02766_R2,Plate:MR027): 146 nM
- potency estimated from few doses (compound concentrations:100 nM and 1000 nM (sheet 'Lestaurtinib' of Supplementary Table 1),run:Lestaurtinib_02766_R3,Plate:MR027): 121 nM
- potency estimated from few doses (compound concentrations:100 nM and 1000 nM (sheet 'Lestaurtinib' of Supplementary Table 1),run:Lestaurtinib_02768_R1,Plate:MR028): 136 nM
- potency estimated from few doses (compound concentrations:100 nM and 1000 nM (sheet 'Lestaurtinib' of Supplementary Table 1),run:Lestaurtinib_02768_R2,Plate:MR028): 97.8 nM
- potency estimated from few doses (compound concentrations:100 nM and 1000 nM (sheet 'Lestaurtinib' of Supplementary Table 1),run:Lestaurtinib_02795_R2,Plate:MR022): 94.1 nM
- potency estimated from few doses (compound concentrations:100 nM and 1000 nM (sheet 'Lestaurtinib' of Supplementary Table 1),run:Lestaurtinib_02795_R3,Plate:MR022): 239 nM
- potency estimated from few doses (compound concentrations:100 nM and 1000 nM (sheet 'Lestaurtinib' of Supplementary Table 1),run:Lestaurtinib_02896_R1,Plate:MR030): 113 nM
- potency estimated from few doses (compound concentrations:100 nM and 1000 nM (sheet 'Lestaurtinib' of Supplementary Table 1),run:Lestaurtinib_03172_R2,Plate:MR031): 66.2 nM
